Assay outcomes from PubChem BioAssay.
Shown are actives, neighbours in structure and some others; about 2.7% of the full set was active somewhere.
IDE cell inh = inhibitors of human insulin-degrading enzyme in cells | P14735 | HEK cells, FAbetaB cleavage, fluorescence polarization | inhibition, % at 5.59 µM | hit rate 0.41% among 320,000 | AID 434962;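 active = percent inhibition above the average of all tested compounds plus 3 SD, set per screening campaign, cut at about 16% in these data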;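 also: IDE supplied by intact live HEK cells; FP after avidin binding of uncleaved biotin substrate so inhibition keeps polarization high; 0% = DMSO wells and 100% = 60 µM reference IDE inhibitor Ii1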
CHT block = human CHT choline transport inhibition; hit rate 0.86% among 310,000; CHT-expressing cells, membrane potential dye, choline response; stronger effect = lower value; B-score at 10 µM; Q9GZV3; AID 488975;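 active = B-score over 3 SD under the library average, and starting fluorescence ratio not unusually high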;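 also: choline stimulus applied at its EC90 after an EC20 pre-addition; B-score computed on integrated fluorescence ratio after choline addition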
Target sequence (Q9GZV3 whole entry, looked up): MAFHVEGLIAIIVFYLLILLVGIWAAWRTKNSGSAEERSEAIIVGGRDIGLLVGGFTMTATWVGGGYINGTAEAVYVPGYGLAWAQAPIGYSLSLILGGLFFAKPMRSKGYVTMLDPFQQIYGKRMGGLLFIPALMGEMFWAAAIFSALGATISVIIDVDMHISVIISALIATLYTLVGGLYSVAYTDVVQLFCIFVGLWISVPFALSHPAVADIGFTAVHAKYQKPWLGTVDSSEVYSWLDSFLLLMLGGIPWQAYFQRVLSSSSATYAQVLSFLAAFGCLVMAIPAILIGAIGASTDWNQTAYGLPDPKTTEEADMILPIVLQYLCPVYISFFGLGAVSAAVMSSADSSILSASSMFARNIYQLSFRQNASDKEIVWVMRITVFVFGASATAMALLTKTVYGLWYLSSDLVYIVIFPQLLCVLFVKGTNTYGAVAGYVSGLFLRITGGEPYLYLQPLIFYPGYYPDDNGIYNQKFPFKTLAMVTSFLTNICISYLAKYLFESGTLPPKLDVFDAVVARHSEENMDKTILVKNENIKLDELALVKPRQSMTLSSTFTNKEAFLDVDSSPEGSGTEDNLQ
TMEM16A inh = blocks the mouse calcium-activated chloride channel TMEM16A. HEK293 TMEM16A/YFP iodide influx fluorescence, ionomycin. normalized B-score (activity score, 25-100; higher = stronger inhibition) at 10 µM. hit rate 1.2% among 310,000;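 active = ratio plate-corrected score three or more library SD toward inhibition, starting fluorescence score within five deviations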;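 also: score derived from kinetic fluorescence span divided by baseline fluorescence per well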
IDE act = activators of human insulin-degrading enzyme in cells; P14735; HEK cells, FAbeta-B cleavage, fluorescence polarization; 0% vehicle, 100% cell-free pure enzyme wells; activation, % at 5.96 µM; hit rate 0.073% among 340,000;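 active = activation above the mean of all tested compounds plus 3 SD, set per screening campaign, cut at about 17% in these data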
ANO1 activ = activators or potentiators of mouse TMEM16A chloride channel; Q8BHY3; HEK293 TMEM16A/YFP-H148Q/I152L, iodide quench fluorescence; stronger effect = lower value; B-score at 10 µM; hit rate 0.3% among 340,000; AID 623877;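 active = fluorescence-ratio B-score plate-corrected deviation score at least 3 library SD below zero, with starting fluorescence score within 5 deviations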;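 also: channel opened by trigger with iodide after compound preincubation; score built on the fluorescence ratio of max minus min over baseline; more negative score means more quench and so TMEM16A activation or potentiation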
CHT allo act = allosteric activators of human choline transporter CHT; Q9GZV3; CHT-expressing cells, membrane potential dye, choline EC20; stronger effect = higher value; LV-AA mutant CHT in HEK293 cells; B-score at 10 µM; hit rate 0.49% among 310,000; AID 488977;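 active = initial fluorescence not abnormally high and integrated response B-score, plate-corrected, over 3 SD above library mean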
* hit, by the source's call; i = inactive; . = no result shown.

SMILES	IDE cell inh	CHT block	TMEM16A inh	IDE act	ANO1 activ	CHT allo act
COC(=O)C1=C(Nc2ccccc2NS(=O)(=O)c2ccc(C(F)(F)F)cc2Cl)CSC1	2	i	25*	7	i	i
NC1(N)OC(CN2C(=O)c3ccccc3C2=O)CS1 (configuration not stated)	-1	i	100*	5	i	i
O=C(NCc1ccco1)C1CCN(C(=O)c2cc3sccc3n2Cc2ccc(Cl)cc2)CC1	0	i	100*	1	i	i
c1nc2sc3c(c2c2nnnn12)CCCC3	5	i	i	0	i	i
O=C1/C(=N\S(=O)(=O)c2cccs2)C([n+]2ccccc2)=C([O-])c2ccccc21	7	i	i	2	-11*	i
O=C(Nc1ccc(Br)c(C(F)(F)F)c1)c1ccccc1	5	i	i	-7	i	i
O=[N+]([O-])c1cccc(C=NNC(=S)NC23CC4CC(CC(C4)C2)C3)c1	.	.	.	-6	i	.
COc1ccc(NC(=O)c2c(Nc3ccccc3)sc(C(=O)c3ccc(F)cc3)c2N)cc1	1	i	100*	6	i	i
O=C(Nc1ccc(Cl)c(S(=O)(=O)N2CCOCC2)c1)c1ccc(OCC2CCCO2)cc1 (configuration not stated)	3	i	100*	.	i	i
Cc1nc(Nc2ccc(S(N)(=O)=O)cc2)sc1C(=O)Nc1ccccc1	-4	i	i	10	-8.9*	i
O=C(Nc1cc(C(F)(F)F)cc(C(F)(F)F)c1)Nc1cnn(-c2ccc([N+](=O)[O-])cc2)c1C(F)(F)F	3	i	100*	3	i	i
Cc1nc2ccccc2c(=O)n1CCN1CCOCC1	-4	i	i	4	i	i
COc1cccc(CN(C)C(=O)CNC(=O)c2ccc(-c3ccccc3)cc2)c1OC	9	i	100*	-1	i	i
CCOC(=O)C1CCCN(C(=O)c2ccc3c(=O)n(Cc4ccccc4OC)c(=S)[nH]c3c2)C1 (configuration not stated)	5	i	i	-4	i	i
S=C(NCCc1ccccc1)Nc1ccc(Cl)cc1	2	i	i	2	i	i
O=C(Nc1ccc(F)cc1)c1ccc2c(=O)n3c(nc2c1)CCCCC3	4	i	25*	3	i	i
CCNC(=S)NCc1ccc(Cl)cc1	0	i	i	3	-9.6*	i
COc1ccc(NC(=O)c2ccc(N3C(=O)C4CC=C(C)CC4C3=O)cc2)c(OC)c1 (configuration not stated)	-4	i	i	-1	i	i
COc1cc([N+](=O)[O-])cc(/C=C2/SC(=S)N(Cc3ccccc3)C2=O)c1O	15	-5.8*	i	-14	i	i
CCCc1cc(=O)[nH]c(-n2[nH]c3c(c2=O)CCCC3)n1	19*	i	i	-1	i	i
COc1ccc(/C=N/Nc2cc(N3CCCC3)nc(N3CCCC3)n2)cc1	-5	i	i	3	-19*	i
Cc1cc(C)cc(-n2c(C)cc(/C=N/NC(=O)CN(c3c(C)cccc3C)S(C)(=O)=O)c2C)c1	-1	i	i	2	i	i
Cc1nnc(N2CCC(C(=O)NC3CCC(C)CC3)CC2)c2nn(-c3ccc(Cl)cc3)c(C)c12 (configuration not stated)	0	i	100*	0	i	i
C[C@H](NS(=O)(=O)c1c(Cl)cccc1Cl)C(=O)NNC(=O)COc1ccccc1F	0	.	.	2	i	.
